The term inhibition denotes the change of the read-out against control, counted positive when it falls.

Among the data in PubChem BioAssay AID1578 (Sanford-Burnham Center for Chemical Genomics, 2009) are inhibition values, retold here.

In all, about 290,000 compounds went through this assay and about 3,000 (1%) were called active. For the sample, actives were picked, then their nearest neighbours and some compounds at random. Values without a mark were called inactive. Rule as the data show it: active = inhibition mostly above about 36% (no sharp cut-off); inactive = mostly below about 34%.

This test can be described thus: NOD1 signaling inhibitors, primary screen, cell-based, luminescence, uHTS (AID 1578).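 Also: HEK-293T reporter cells stimulated with the NOD1 agonist gamma-tri-DAP.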 Particulars: NOD1-driven NF-kB luciferase reporter cells, at 4 µM, stronger effect = higher value. (A reporter such as luciferase makes a cellular process visible.)
In the case of `C=CCOc1ccc2ccccc2c1CNCCCN1CCOCC1`, the inhibition was 10%.

Regarding `CCSC1=C(C#N)C(=O)n2c1cc1c2CCCC1`, the inhibition was 67% (active).

`CC1CN(Cc2nc3c(c(=O)[nH]c(=O)n3C)n2CCN2CCOCC2)CC(C)O1` (configuration not stated): the inhibition is 7.3%.

In the case of `COc1ccc(C(=O)NCc2nnc(SCC(=O)N3CCCC3)o2)cc1`, the inhibition was -25.5%.

For `CN(C)c1ccc(/C=C/c2c([N+](=O)[O-])c(=O)n(C)c(=O)n2C)cc1`, the inhibition is -9.1%.

As to `COc1ccc(C(=O)Nn2c(SCC(=O)NC3CCCCC3)nc3ccccc3c2=O)cc1`, the inhibition is 88% (active).

Consider `CC(C)c1ccc(NC2CCCN(C(=O)c3cccc(N4CCNC4=O)c3)C2)cc1` (configuration not stated), for which the inhibition was 30.5%.

Regarding `COc1ccc(-n2c(=O)[nH]c3cc(C(=O)NCCc4ccc(Cl)cc4)ccc3c2=O)cc1OC`, the inhibition is 7.4%.

In the case of `COc1ccc(CNC(=O)Cn2cncn2)cc1OC`, the inhibition was -12.9%.

Regarding `Cc1cc(NC(=O)C(C)SCC(=O)N(C)CC(=O)Nc2ccc(Br)cc2C)no1` (configuration not stated), the inhibition is -22.8%.

For `CCCCn1c(NC(C)=O)c(C#N)c2nc3ccccc3nc21`, the inhibition is 22.5%.

For the compound `C/C(=N\NC(=S)Nc1cccc(C)c1)c1ccccc1`, the inhibition is -16.7%.

In the case of `Cc1ccc(NC(=O)c2cc(=O)c3ccccc3o2)cc1S(=O)(=O)N1CCOCC1`, the inhibition is -6.6%.

Turning to `CCOC(=O)c1c(CCl)nc2ccccc2c1-c1ccccc1`, the inhibition is 19.7%.

Consider `COc1ccccc1OCCNC(=O)c1cc(SC)ccc1Cl`, for which the inhibition is -20.2%.

Turning to `CCN(CC)S(=O)(=O)c1ccc(OC)c(NC(=O)CSc2cc(C)ccc2C)c1`, the inhibition is -19.1%.

As for `CC1CCC(C(C)C)C(OCC(O)CN2CCCC(C)C2)C1` (configuration not stated), the inhibition was -44.4%.

Take `Clc1ccc(C2=NN(c3ccccc3)C(c3ccco3)C2)cc1` (configuration not stated): the inhibition was -9.1%.

On to `CN(Cc1ccc2nonc2c1)Cc1nc(Cc2cccc(F)c2)no1`, for which the inhibition is -14.8%.

With `CN1C(=O)C(C)(C)c2cc(S(=O)(=O)N(C)Cc3ccccc3)ccc21`, the inhibition is -4.1%.

`O=S(=O)(NCC1CCCO1)c1ccc(-c2ccc(Cl)cc2)cc1` (configuration not stated): the inhibition is 9.5%.

With `O=C(NCc1cccnc1)c1ccc(-c2cc(Cl)ccc2Cl)o1`, the inhibition was 42.3%.

For `Cc1ccc(N(Cc2cc3ccc(C)cc3[nH]c2=O)C(=O)c2ccco2)cc1`, the inhibition was -4%.

Turning to `COc1ccc(C(=O)N(C)Cc2ccccc2)cc1Br`, the inhibition is -39.1%.

As for `O=C(Cn1c(=O)oc2ccccc21)NC(=O)NCc1ccco1`, the inhibition is -3.9%.

Take `COc1ccc(C2C(C#N)=C(N)Oc3n[nH]c(C)c32)cc1Cn1nc(C)c([N+](=O)[O-])c1C` (configuration not stated): the inhibition was -12.1%.

In the case of `COc1ccc(/C=C/C(=O)N2CCN(c3ccccn3)CC2)cc1`, the inhibition was -37.3%.

For the compound `CCc1cccc(N(C(=O)c2csnn2)C(C(=O)NC2CCCC2)c2cccnc2)c1` (configuration not stated), the inhibition was -10.2%.

For `CNC(=S)N(CCc1c(C)[nH]c2ccc(Cl)cc12)Cc1cccnc1`, the inhibition was 46.2% (active).

On to `O=C(COC(=O)c1ccccc1C(=O)c1ccccc1)Nc1ccc(SC(F)F)cc1`, for which the inhibition is 7.1%.

For `Cc1ccc(C(=O)c2ccc([N+](=O)[O-])cc2)c(C)c1`, the inhibition was -4.2%.

Consider `Cc1cccc(-n2c(SCc3cc(=O)n4c(C)cccc4n3)nc3[nH]ncc3c2=O)c1`, for which the inhibition is -6.2%.

Consider `O=C(NNC(=O)c1ccccc1OCc1ccccc1Cl)c1csc(N2CCOCC2)n1`, for which the inhibition was 96.3% (active).

Regarding `COc1ccccc1CN1CC(C(=O)N(C)CCCn2nc(C)cc2C)CCC1=O` (configuration not stated), the inhibition was -33.8%.

Regarding `CC(=O)OC(C(=O)NC1CCCCC1)c1ccc(Cl)c(Cl)c1` (configuration not stated), the inhibition is -34.6%.

Consider `Cc1cccc(NC(=S)NCCC(c2ccccc2)c2ccccc2)c1`, for which the inhibition was 7.2%.

For `Cc1c(/C=N/NC(N)=O)c2ccccn2c1C(=O)c1ccc(F)cc1`, the inhibition was 15.7%.

Regarding `O=C(/C=C/c1ccccc1)c1ccccn1`, the inhibition is -15.9%.

As for `Cc1cccc(NC(=O)Nc2cccc(C#N)c2)n1`, the inhibition was -17.2%.

Regarding `COc1cccc2cc(C(=O)OC3CCN(C)CC3)c(=O)oc12`, the inhibition is -29.1%.

For `COc1ccc(C2(c3ccc(OC)cc3)NC(=O)N(CC(=O)N(C)C)C2=O)cc1`, the inhibition is -33.1%.

On to `CCC(NC(=O)c1cc(COc2ccc(OC)cc2Cl)on1)c1ccncc1` (configuration not stated), for which the inhibition was -10.3%.

Consider `O=c1/c(=C/c2ccccn2)sc2nc3ccccc3n12`, for which the inhibition was -98.1%.

Regarding `Cc1cc(Cl)ccc1OC(C)C(=O)Nc1ccc(C(=O)Nc2ccccc2C(=O)O)cc1` (configuration not stated), the inhibition is 82.7% (active).

Turning to `O=C(CSc1ccccc1)NC1=NCCS1`, the inhibition was -5.2%.

`CCCCS(=O)(=O)/C=C\C1C2C=CC(C2)C1S(=O)(=O)CCCC` (configuration not stated): the inhibition is 6.2%.

Turning to `CCN(CC)CC(=O)Nc1cccc(S(=O)(=O)N2CCCC2)c1`, the inhibition was -15.1%.

Regarding `COc1cc(/C=C2/SC(=S)N(CC(=O)NC(C)(C)C)C2=O)cc(OC)c1OC`, the inhibition is 2.3%.

Turning to `O=C(NNS(=O)(=O)c1ccc(F)cc1)C1CC(c2cccnc2)=NO1` (configuration not stated), the inhibition was 51% (active).

For `COc1ccc(-c2c(NC(=O)c3ccco3)n(-c3ccccc3)nc(C)c2=O)cc1`, the inhibition is -7.7%.

As for `Cc1ccc2cc(C=O)c(Cl)nc2c1`, the inhibition was -3.3%.

For `COc1ccc(C(=O)Nc2cc(C)on2)cc1[N+](=O)[O-]`, the inhibition was -31.1%.

Regarding `O=C(NCCc1ccccc1)c1cc2ncc(Br)cn2n1`, the inhibition was -28.5%.

For `CCCC(C)c1nc(C(N)=O)c2[nH]c(=O)n(-c3ccc(OC)c(OC)c3)c2n1` (configuration not stated), the inhibition was -11.9%.

Take `COc1ccc(-c2csc3nc(-c4cccnc4)nc(N4CCC(C(N)=O)CC4)c23)cc1OC`: the inhibition is 23.4%.

For the compound `CCS(=O)(=O)N1CCN(c2ncnc3sc(C)c(C)c23)CC1`, the inhibition was -20%.

On to `C/C(=N\Nc1cc(C(F)(F)F)ccc1Cl)c1ccccc1O`, for which the inhibition was 15.7%.

In the case of `Nc1nc(-c2ccc(F)cc2)cc(C(F)(F)F)n1`, the inhibition is 9.6%.

`OCCN1CCN(CC(O)COC(c2ccc(F)cc2)c2ccc(F)cc2)CC1` (configuration not stated): the inhibition is -11.1%.

`O=C(c1cncc(Br)c1)N1CCc2ccccc2C1`: the inhibition is 80.2% (active).

For `c1ccc(-c2nnnc3ccccc23)cc1`, the inhibition is -26.7%.

For the compound `O=C(O)CCn1cc(/C=C/C(=O)c2ccc(Cl)cc2)c(-c2ccc(Br)cc2)n1`, the inhibition is 52.9%.
